High-throughput results as filed in PubChem.
AGP1-GFP MLPCN = modulators of AGP1-GFP expression in yeast TOR pathway, primary screen, cell-based, multiplex flow cytometry, S. cerevisiae, MLPCN library. 3 h; GFP as percent of DMSO wells. GFP response vs DMSO, % at 10 µM. 320,000 compounds, 0.02% hits;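 active means GFP response relative to DMSO above a set limit, near screen average plus 3 SD, cut at about 150% in these data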;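 further: median GFP channel fluorescence of the gated AGP1 strain per well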
RPL19A TOR yeast = RPL19A-GFP expression modulators in yeast, primary screen, cell-based, S. cerevisiae, multiplex flow cytometry, MLPCN; S. cerevisiae RPL19A-GFP strain, 3 h; stronger effect = lower value; percent response vs DMSO, % at 10 µM; 330,000 compounds, 0.3% hits; AID 2025, 2009;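 active means percent response vs DMSO below 50%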;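 further: median channel GFP fluorescence of the barcoded RPL19A-GFP strain; ratio of sample median GFP to plate DMSO average so 100% = DMSO; lower means less RPL19A-GFP as with rapamycin TOR inhibition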
Efflux pump mplx = inhibitors of Candida efflux pumps in yeast, primary screen, S. cerevisiae, Nile Red, multiplex. S. cerevisiae Candida pump triplex. inhibition, % at 10 µM. 330,000 compounds, 0.44% hits. AID 485275, 2010;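 active means plate passing quality check with inhibition over a set limit, or well fluorescence over plate mean plus 4 SD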;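 further: Nile Red retained in pooled yeast measured as flow cytometry median fluorescence; 0% = buffer negative control and 100% = Enniatin B positive control; higher means more Nile Red kept so more efflux inhibition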
CIT2-GFP yeast = modulators of CIT2-GFP expression in yeast, primary screen, S. cerevisiae, GFP fusion, multiplex flow cytometry, MLPCN library; GFP response vs DMSO, % at 10 µM; 320,000 compounds, 0.065% hits; S. cerevisiae CIT2-GFP strain, 3 h; 100 means same as DMSO wells; AID 2029, 2009;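 active means GFP response relative to DMSO above a set limit, near the screen mean plus 3 SD, cut at about 150% in these data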;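 further: ratio of well median GFP fluorescence to mean of DMSO wells on the plate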
MEP2 TOR yeast = modulators of MEP2-GFP levels in yeast, primary screen, S. cerevisiae, multiplex flow cytometry, MLPCN library | GFP response vs DMSO, % at 10 µM | 330,000 compounds, 0.51% hits | S. cerevisiae MEP2-GFP strain, 3 h; 100% = DMSO control level | AID 2016, 2009;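 active means GFP response versus DMSO above a set limit, roughly screen mean plus 3 SD, cut at about 180% in these data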;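 further: median GFP fluorescence of the barcode-gated MEP2-GFP cells per well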
LAP4-GFP MLPCN = modulators of LAP4-GFP expression in yeast, primary screen, S. cerevisiae, multiplex flow cytometry, MLPCN library. 3 h; median GFP as percent of DMSO wells. GFP response vs DMSO, % at 10 µM. 320,000 compounds, 0.34% hits. AID 2023, 2009;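 active means GFP response vs DMSO above a set limit, about the screen mean plus 3 SD, cut at about 150% in these data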
Yeast cmpd fluor = counter-screen for efflux pump inhibitors: compound fluorescence | shares compounds with Efflux pump mplx | S. cerevisiae AD/pABC3, flow cytometry | fluorescence ratio to DMSO, % at 10 µM | 1,700 compounds, 4% hits | AID 588517;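 active means fluorescence ratio to DMSO above its plate's cutoff, the plate mean ratio plus 5 SD, cut at about 210% in these data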;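 further: unstained yeast with no Nile Red so the signal is compound autofluorescence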
CaMdr1 efflux inh = inhibitors of Candida albicans Mdr1 efflux, confirmation, flow cytometry, singleplex, Cherry Pick1 set; shares compounds with Efflux pump mplx; S. cerevisiae AD/CaMDR1, Nile Red efflux; inhibition, % at 10 µM; 1,700 compounds, 1% hits; in the data active means inhibition above about 26%;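 further: 0% = DMSO vehicle and 100% = reference inhibitor; higher means more Nile Red retained so more efflux inhibition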
Cdr2 pump inh = inhibitors of Candida albicans Cdr2 efflux pump, confirmation, S. cerevisiae AD/CaCDR2, flow cytometry, cherry pick 1, singleplex; Nile Red retention; Nile Red retention ratio vs DMSO, % at 10 µM; shares compounds with Efflux pump mplx; AID 588520, 2011; 1,700 compounds, 4% hits; in the data active means Nile Red retention ratio vs DMSO above about 190%;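 further: higher ratio means more blocking of Cdr2 efflux of the dye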
Cdr1 pump inh = inhibitors of Candida albicans Cdr1 efflux pump, confirmation, S. cerevisiae AD/CaCDR1, flow cytometry, cherry pick 1, singleplex; shares compounds with Efflux pump mplx; Nile Red efflux; inhibition, % at 10 µM; 1,700 compounds, 1% hits;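 active means inhibition above the screen-wide mean plus twice its standard deviation, cut at about 32% in these data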
The depositor's hits bear a star; i = inactive; x = no result given; + = active, no number; [ ] = remark or other dose. A selection: hits, their analogues and other compounds. The true share with any hit is near 1.3%.

SMILES | AGP1-GFP MLPCN | RPL19A TOR yeast | Efflux pump mplx | CIT2-GFP yeast | MEP2 TOR yeast | LAP4-GFP MLPCN | Yeast cmpd fluor | CaMdr1 efflux inh | Cdr2 pump inh | Cdr1 pump inh
COC(=O)c1ccc(/C=C(\C#N)c2nc3ccccc3s2)cc1 | 90 | 94 | 0 | 99 | 101 | 100 | 102 | 0 | 120 | 0
CCCCCCCC(=O)N/N=C(\C)c1ccc(N)cc1 | 99 | 96 | 0 | 97 | 96 | 94 | x | x | x | x
Cc1ccccc1/C=C/c1cc[n+](C)cc1 | 94 | 98 | 0 | 105 | 96 | 104 | x | x | x | x
CCCOP(=O)(c1ccc(N(C)C)cc1)C(Nc1ccccc1)c1ccc(N(C)C)cc1 (configuration not stated) | 98 | 106 | 2.6* | 95 | 97 | 85 | 112 | 0 | 121 | 0
NC(=O)C1CCN(c2nc(-c3ccccc3F)cs2)CC1 | x | x | 7.5* | x | x | x | 100 | 0 | 103 | 0
CCCCN(C)CCCNC(=O)c1cn(CC)c2ccc(S(=O)(=O)N3CCc4ccccc4C3)cc2c1=O | 97 | 94 | 0 | 105 | 87 | 92 | x | x | x | x
O=C(OCc1cccc([N+](=O)[O-])c1)c1ccncc1 | 98 | 109 | 0 | 108 | 119 | 95 | x | x | x | x
Cc1ccc2nc(-c3cccnc3SCC(=O)N3c4ccccc4CC3C)[nH]c2c1 (configuration not stated) | 105 | 97 | 0 | 94 | 98 | 99 | x | x | x | x
O=C(N=C1SC2CS(=O)(=O)CC2N1c1ccc(Cl)c(Cl)c1)C1CCCO1 (configuration not stated) | 102 | 102 | 0 | 108 | 102 | 98 | x | x | x | x
COC(=O)NCc1ccc(S(=O)(=O)N2CCOCC2)cc1 | 95 | 101 | 0.5* | 98 | 94 | 97 | 95 | 0 | 106 | 0
Nc1ccc2c3c(cccc13)CC2 | 107 | 102 | 1.8* | 96 | 111 | 104 | 122 | 0 | 121 | 0
CCC1Nc2ncnc(N3CCN(c4ccccc4)CC3)c2N(Cc2ccc(C)cc2)C1=O (configuration not stated) | 88 | 98 | 0 | 91 | 98 | 138 | x | x | x | x
Cc1ccc(S(=O)(=O)N2CCC[C@H]2C(=O)OCc2cc(=O)oc3cc(C)ccc23)cc1 | 101 | 99 | 0 | 103 | 109 | 99 | x | x | x | x
O=C(Nc1ccc(C2=NCCN2)cc1)c1ccc(C(=O)Nc2ccc(C3=NCCN3)cc2)c([N+](=O)[O-])c1 | 105 | 99 | 1.1* | 102 | 101 | 100 | 95 | 0 | 89 | 0
Nc1c(N(CCC2=CCCCC2)C(=O)c2ccco2)c(=O)[nH]c(=O)n1Cc1ccccc1 | 108 | 86 | 0 | 104 | 102 | 116 | x | x | x | x
COc1cc(/C=C(\C#N)C(=O)c2c[nH]c3ccccc23)cc(OC)c1O | 106 | 100 | 0.9* | 114 | 97 | 105 | 126 | 0 | 106 | 0
O=C(COC(=O)/C=C/c1cccc(F)c1)NC1CCCC1 | 92 | 93 | 0 | 85 | 94 | 103 | x | x | x | x
COc1ccccc1NC(=O)C1CCN(S(=O)(=O)c2cccs2)CC1 | +[may fluoresce green] | i | 172* | +[may fluoresce green] | +[may fluoresce green] | +[may fluoresce green] | 111 | 1 | 108 | 0
